Measured values as given in PubChem BioAssay AID1159580 (chemical genetic matrix, 2015).
In all, about 5,500 compounds went through this assay and about 2,000 (36%) were called active. About 18% were inconclusive and are not listed. Cut-off read from the data, not from the text of the source: active = normalized growth mostly below about 0.91 (no sharp cut-off); inconclusive = no clear call, values can overlap the other calls; inactive = mostly above about 0.92. The list shows a part of the results.

Assay: chemical genetic growth profiling, strain panel (AID 1159580);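 note: tested at 20 µM; growth read once vehicle control cultures reached saturation at 30 °C; 1 = growth at the plate median or of vehicle wells; lower values mean less growth of the strain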
Details: S. cerevisiae deletion strains, growth OD

Measured: normalized growth

CCCC[C@@H](CC)COC(=O)c1ccccc1O
inactive: locus YHR030C, strain SLT2, hits give low values 0.979 | locus YHR079C, strain IRE1, hits give low values 0.99 | locus YJL095W, strain BCK1, hits give low values 1.02 | locus YJR066W, strain TOR1, hits give low values 0.938 | locus YLR113W, strain HOG1, hits give low values 0.974 | locus YNL183C, strain NPR1, hits give low values 0.958 | locus YOR231W, strain MKK1, hits give low values 0.984 | locus YPL256C, strain CLN2, hits give low values 0.994
